The text below walks through data of the supplement of paper PMC11732987, “Enantioselective OTUD7B fragment discovery through chemoproteomics screening and high-throughput optimisation” (Communications Chemistry, 2025).

Molecules are shown by their SMILES. Values without a mark were called inactive.

Common to all, as to test: log2 ratio of Biotin-Ahx-Ub-VS probe labelling (fragment/DMSO); higher = less target engagement (more negative = stronger competition), active = hit call of the paper (q ≤ 0.05, log2 ratio ≤ -1)
Common to all, as to conditions: compound concentration: 200 uM; treatment time: 3 h

In experiment [1] the target is USP16 (UniProt Q9Y5T5). An outline of the steps: (§1)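 Labelled DUBs were enriched with NeutrAvidin, digested with LysC and trypsin, and run by diaPASEF LC-MS/MS. The labelling used Biotin-Ahx-Ub-VS at 0.5 µM final for 1 h on HEK293T lysate (495 µg per sample) previously treated in triplicate with fragment at 200 µM or vehicle for 3 h. Values are average log2 fragment/vehicle ratios by unpaired t-test on global-median-normalised Spectronaut quantities of proteins with ≥2 unique peptides.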
Sequence of USP16 (Q9Y5T5 whole entry, looked up, the tested form may be a part): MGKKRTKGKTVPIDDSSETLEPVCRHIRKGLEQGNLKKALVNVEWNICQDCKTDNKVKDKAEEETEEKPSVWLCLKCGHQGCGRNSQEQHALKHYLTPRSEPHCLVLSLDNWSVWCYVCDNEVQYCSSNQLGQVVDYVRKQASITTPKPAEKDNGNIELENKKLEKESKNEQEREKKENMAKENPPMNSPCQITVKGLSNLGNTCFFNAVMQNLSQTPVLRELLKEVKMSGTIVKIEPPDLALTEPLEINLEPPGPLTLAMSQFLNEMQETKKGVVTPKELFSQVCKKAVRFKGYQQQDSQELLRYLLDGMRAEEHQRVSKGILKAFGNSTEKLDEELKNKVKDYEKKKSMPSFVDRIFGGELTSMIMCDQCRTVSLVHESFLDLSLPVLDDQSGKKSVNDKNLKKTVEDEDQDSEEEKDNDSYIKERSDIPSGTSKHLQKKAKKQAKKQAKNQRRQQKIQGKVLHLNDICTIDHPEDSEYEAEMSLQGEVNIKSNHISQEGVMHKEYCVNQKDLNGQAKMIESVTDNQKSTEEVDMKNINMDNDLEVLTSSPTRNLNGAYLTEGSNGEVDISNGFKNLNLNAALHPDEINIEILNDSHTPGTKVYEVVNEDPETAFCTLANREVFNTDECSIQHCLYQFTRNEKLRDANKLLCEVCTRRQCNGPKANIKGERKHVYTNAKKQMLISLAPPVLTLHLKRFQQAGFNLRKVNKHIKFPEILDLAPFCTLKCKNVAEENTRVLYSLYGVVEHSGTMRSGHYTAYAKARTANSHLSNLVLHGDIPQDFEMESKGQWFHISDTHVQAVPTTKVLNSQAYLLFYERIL

The target of experiment [2] is T1, USP19 (UniProt O94966).
T1 sequence (whole entry): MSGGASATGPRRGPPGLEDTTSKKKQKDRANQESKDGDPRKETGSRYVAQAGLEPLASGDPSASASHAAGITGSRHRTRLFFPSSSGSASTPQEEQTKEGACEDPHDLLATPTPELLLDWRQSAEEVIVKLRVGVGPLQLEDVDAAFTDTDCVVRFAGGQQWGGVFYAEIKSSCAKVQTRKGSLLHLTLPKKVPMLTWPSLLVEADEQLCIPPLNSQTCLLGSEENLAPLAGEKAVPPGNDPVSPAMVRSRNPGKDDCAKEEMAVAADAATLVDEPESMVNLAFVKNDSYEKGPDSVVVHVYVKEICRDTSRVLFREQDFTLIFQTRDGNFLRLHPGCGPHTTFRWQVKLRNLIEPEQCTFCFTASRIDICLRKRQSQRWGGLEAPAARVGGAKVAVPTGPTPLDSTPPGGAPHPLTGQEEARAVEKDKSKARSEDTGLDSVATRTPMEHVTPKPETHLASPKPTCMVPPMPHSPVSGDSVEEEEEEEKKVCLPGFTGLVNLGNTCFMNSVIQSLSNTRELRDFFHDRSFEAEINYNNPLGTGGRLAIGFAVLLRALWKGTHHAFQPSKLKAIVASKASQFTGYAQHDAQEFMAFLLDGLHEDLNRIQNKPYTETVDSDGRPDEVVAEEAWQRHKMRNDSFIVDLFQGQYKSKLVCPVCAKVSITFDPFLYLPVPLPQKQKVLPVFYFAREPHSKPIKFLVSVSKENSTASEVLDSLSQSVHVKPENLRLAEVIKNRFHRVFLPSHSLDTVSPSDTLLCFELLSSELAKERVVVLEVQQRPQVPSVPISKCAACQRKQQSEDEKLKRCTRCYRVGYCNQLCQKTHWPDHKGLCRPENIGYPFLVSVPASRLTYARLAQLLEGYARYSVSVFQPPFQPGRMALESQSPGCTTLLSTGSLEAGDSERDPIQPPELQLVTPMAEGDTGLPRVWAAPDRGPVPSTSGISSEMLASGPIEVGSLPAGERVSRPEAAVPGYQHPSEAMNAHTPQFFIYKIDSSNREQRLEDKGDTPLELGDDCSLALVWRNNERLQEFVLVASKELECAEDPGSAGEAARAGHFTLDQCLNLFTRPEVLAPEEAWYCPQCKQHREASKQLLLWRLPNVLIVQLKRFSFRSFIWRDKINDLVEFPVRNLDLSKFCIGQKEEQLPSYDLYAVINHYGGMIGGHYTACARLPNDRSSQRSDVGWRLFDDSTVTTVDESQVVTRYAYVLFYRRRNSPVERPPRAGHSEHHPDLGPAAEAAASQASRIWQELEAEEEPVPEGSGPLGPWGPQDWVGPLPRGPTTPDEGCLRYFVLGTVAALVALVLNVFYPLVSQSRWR
An outline of the steps: as §1

In experiment [3] the target is USP24 (UniProt Q9UPU5). The gist of the method:
as §1

For experiment [4], the target named is T2, USP25 (UniProt Q9UHP3).
T2 sequence (whole entry): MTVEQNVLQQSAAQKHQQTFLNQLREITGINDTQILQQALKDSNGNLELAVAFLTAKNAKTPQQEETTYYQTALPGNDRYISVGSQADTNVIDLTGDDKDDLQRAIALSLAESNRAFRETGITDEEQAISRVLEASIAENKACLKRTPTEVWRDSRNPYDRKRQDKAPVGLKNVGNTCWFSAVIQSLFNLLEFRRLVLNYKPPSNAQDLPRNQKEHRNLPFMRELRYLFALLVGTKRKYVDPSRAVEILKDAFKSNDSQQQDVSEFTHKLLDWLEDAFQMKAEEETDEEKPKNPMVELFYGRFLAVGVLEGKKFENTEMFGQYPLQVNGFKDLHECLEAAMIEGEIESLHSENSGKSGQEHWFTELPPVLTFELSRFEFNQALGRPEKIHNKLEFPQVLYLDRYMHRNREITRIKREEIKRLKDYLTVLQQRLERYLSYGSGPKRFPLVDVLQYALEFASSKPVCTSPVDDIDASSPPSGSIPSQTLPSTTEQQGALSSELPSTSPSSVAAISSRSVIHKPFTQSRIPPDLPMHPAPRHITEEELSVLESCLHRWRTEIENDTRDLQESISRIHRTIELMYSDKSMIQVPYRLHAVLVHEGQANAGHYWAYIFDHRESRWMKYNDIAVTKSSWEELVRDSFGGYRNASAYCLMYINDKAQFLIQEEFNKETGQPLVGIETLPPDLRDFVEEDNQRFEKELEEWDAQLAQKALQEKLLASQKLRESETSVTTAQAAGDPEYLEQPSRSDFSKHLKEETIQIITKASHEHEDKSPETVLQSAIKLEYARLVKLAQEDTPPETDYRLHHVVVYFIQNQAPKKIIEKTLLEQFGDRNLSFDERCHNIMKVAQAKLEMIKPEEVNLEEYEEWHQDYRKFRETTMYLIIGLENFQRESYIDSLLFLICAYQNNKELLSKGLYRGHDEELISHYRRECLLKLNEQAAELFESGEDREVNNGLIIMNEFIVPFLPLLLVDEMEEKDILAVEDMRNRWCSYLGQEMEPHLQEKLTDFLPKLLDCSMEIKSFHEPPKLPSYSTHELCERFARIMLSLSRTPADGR
An outline of the steps: as §1

For experiment [5], the target named is T3, USP28 (UniProt Q96RU2).
T3 sequence (whole entry): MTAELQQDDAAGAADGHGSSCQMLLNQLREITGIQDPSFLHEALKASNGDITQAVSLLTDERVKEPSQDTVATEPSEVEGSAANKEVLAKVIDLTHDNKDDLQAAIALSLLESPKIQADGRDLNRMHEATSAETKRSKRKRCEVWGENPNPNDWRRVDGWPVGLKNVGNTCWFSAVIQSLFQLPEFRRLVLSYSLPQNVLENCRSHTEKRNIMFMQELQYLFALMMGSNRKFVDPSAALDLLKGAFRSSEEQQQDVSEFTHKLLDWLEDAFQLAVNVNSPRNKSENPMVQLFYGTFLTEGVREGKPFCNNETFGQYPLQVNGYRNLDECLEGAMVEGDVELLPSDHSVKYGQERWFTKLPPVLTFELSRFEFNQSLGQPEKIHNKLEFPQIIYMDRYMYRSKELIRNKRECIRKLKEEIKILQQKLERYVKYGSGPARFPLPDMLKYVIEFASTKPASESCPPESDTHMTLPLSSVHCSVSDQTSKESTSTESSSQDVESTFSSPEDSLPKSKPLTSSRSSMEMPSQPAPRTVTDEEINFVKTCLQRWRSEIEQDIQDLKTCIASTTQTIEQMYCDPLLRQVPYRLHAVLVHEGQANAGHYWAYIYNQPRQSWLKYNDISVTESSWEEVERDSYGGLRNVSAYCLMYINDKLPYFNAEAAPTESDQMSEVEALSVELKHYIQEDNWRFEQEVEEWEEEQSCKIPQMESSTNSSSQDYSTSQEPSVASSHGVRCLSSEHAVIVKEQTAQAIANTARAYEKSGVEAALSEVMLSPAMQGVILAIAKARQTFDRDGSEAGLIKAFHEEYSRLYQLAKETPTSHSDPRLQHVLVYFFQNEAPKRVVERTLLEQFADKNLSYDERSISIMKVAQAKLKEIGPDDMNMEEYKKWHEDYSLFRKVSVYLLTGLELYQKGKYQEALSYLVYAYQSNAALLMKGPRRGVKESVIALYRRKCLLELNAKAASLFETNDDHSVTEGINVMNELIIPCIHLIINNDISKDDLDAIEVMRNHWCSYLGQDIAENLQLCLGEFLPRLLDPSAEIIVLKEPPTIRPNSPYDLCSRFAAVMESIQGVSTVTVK
An outline of the steps:
as §1

Sequence of USP24 (Q9UPU5 whole entry): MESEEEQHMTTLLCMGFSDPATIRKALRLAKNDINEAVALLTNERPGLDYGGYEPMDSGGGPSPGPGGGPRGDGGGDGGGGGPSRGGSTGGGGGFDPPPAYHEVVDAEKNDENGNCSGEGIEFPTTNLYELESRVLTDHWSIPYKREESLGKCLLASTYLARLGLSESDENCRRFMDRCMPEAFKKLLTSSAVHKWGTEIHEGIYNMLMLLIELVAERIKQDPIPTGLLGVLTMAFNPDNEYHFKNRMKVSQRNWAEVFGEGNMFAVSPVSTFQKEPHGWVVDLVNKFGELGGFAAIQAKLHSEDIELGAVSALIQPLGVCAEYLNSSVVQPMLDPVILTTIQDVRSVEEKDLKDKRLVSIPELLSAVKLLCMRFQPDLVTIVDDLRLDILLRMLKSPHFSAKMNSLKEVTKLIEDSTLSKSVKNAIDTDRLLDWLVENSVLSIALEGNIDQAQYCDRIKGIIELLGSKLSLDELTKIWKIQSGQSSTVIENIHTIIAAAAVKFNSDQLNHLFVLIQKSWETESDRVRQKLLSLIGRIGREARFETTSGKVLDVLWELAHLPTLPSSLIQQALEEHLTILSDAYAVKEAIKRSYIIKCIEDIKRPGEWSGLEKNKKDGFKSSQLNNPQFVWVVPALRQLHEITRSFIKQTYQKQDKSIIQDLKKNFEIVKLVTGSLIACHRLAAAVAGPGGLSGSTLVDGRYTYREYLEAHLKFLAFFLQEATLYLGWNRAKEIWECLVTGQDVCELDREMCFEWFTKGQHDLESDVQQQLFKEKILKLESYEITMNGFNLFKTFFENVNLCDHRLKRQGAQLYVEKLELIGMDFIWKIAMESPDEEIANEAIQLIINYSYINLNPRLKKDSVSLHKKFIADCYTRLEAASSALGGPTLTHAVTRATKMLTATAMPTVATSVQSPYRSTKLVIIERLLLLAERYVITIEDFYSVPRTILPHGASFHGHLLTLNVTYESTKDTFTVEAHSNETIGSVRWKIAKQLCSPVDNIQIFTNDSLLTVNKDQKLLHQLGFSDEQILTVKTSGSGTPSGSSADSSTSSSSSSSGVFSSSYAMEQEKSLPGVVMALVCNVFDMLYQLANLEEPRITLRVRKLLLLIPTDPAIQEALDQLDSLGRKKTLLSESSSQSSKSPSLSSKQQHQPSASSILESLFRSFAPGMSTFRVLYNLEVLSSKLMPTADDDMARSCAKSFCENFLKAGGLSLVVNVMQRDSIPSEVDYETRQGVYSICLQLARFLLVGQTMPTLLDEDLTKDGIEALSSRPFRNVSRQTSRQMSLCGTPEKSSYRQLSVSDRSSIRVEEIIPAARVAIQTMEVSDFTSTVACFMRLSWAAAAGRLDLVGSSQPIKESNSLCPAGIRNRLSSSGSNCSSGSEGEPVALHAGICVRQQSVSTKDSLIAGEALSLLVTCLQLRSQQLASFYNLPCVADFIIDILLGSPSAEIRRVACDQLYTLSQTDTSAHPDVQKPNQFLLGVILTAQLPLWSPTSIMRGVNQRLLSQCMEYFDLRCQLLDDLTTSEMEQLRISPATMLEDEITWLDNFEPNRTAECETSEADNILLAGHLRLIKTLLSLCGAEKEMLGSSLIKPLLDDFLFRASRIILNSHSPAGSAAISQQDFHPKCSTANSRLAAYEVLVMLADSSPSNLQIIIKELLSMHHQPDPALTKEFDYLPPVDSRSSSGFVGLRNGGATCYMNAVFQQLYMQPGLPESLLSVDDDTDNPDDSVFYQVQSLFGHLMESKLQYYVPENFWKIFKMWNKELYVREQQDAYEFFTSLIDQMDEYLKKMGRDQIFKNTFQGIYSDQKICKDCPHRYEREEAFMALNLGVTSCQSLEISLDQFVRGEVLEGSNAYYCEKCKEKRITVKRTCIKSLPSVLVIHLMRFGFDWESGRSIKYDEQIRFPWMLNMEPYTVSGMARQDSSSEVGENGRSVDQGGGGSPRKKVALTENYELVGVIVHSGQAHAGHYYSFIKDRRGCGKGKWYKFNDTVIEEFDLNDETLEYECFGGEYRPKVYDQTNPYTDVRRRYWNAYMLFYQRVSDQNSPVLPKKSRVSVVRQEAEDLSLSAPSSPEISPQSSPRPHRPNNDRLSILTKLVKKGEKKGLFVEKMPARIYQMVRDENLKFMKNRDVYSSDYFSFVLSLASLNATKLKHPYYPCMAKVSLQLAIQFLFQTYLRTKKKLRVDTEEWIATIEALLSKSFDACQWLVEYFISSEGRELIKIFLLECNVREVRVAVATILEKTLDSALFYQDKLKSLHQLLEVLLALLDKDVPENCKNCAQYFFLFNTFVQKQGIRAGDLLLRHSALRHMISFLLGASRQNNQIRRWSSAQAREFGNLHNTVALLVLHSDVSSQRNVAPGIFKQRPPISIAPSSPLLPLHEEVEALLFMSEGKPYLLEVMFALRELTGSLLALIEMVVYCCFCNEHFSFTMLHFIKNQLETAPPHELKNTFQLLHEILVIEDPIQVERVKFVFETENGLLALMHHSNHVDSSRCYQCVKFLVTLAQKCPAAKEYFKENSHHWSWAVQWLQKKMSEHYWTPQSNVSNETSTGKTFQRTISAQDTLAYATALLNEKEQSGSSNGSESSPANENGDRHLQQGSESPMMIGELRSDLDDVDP

On to `O=C(CCl)N1CCc2[nH]c3ccccc3c2C1`, for which the “log2 ratio of Biotin-Ahx-Ub-VS probe labelling” value in experiment [1] was 0.191; in experiment [2], -0.968; in experiment [3], -1.93 (active); in experiment [4], -0.589; in experiment [5], -0.765.
